Compound activity from PubChem.
BAZ2B inh = inhibitors of human BAZ2B bromodomain; Q9UIF8; AlphaScreen BAZ2B-H3K14Ac peptide displacement; Potency, µM (titrated, usually from 114 µM), actives largely listed as inhibitors; 4.4% of 360,000 active; AID 504333; also: nearly all actives have a fitted effect of over 60% in size
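Complex of BAZ2B and biotin-H3K14Ac (50 nM apiece) forms over 30 min at RT, then faces library compounds up to 110 uM for another 30 min; AlphaScreen beads added, 20 min dark incubation, luminescence read.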
GLS inh = blocks human kidney-isoform glutaminase activity; O94925; GLS enzymatic activity, qHTS titration; Potency, µM (highest dose often 45.5 µM), usual class: inhibitors; 0.21% of 410,000 active; AID 624170
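Compounds were pin-transferred onto hKGA, after which L-glutamine (1 mM solution) and a detection mix of glutamate oxidase, HRP and Amplex Red were added. Initial and 30 min RT fluorescence reads were collected.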
JMJD2A Tudor = JMJD2A Tudor domain (human) inhibition; Potency, µM (titrated, usually from 114 µM), hits mostly inhibitors; O75164; AID 504339; 4.4% of 390,000 active; AlphaScreen JMJD2A-Tudor / H3K4me3 peptide binding; also: nearly all actives have a fitted effect of over 50% in size
G9a inh = G9a (human) methyltransferase inhibition. Q96KQ7. G9a H3K9 monomethylation, AlphaScreen, 2 h. Potency, µM (doses to about 102 µM), usual class: inhibitors. 8.8% of 350,000 active; also: nearly all actives have a fitted effect of over 75% in size
Target sequence (Q96KQ7 913-1193 limits assumed): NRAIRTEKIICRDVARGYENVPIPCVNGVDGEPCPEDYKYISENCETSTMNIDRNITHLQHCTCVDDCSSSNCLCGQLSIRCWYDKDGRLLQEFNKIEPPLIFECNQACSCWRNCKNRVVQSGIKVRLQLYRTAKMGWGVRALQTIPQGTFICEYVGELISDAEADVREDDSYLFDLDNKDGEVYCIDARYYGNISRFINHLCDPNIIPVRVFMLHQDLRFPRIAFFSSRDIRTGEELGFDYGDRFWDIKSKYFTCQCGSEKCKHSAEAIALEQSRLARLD
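Methyltransferase reactions run at room temperature for 2 h (20 nM enzyme, 500 nM biotin-H3K9 peptide, 20 uM SAM) after a 15 min compound preincubation; product detected by AlphaScreen beads and anti-H3K9me1 antibody.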
HP1b binding inh = HP1-beta chromodomain-methylated histone interaction inhibition; AlphaScreen HP1-beta / biotin-H3K9me3 peptide binding; Potency, µM (doses to about 114 µM), most hits filed as inhibitors; 0.56% of 390,000 active; also: nearly all actives have a fitted effect of over 70% in size
Target sequence (P83916 whole entry, looked up): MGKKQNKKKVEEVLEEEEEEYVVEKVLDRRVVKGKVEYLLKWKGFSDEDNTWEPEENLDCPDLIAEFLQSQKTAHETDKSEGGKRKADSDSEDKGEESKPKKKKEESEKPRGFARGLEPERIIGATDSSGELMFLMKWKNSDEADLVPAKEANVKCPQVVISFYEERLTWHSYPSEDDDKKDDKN
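Compound inhibition of the preformed complex between 50 nM HP1-beta and 50 nM biotinylated H3K9me3 peptide was read by AlphaScreen. Buffer was PBS pH 7.4 with 0.01% Tween-20. Incubations ran 30 min at room temperature, with 10 ug/mL donor/acceptor beads.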
Of the large screens only hits and unclear results are named; the others gave an inactive call; ! = a repeat was not active. Shown are actives, neighbours in structure and some others; about 10% of the full set was active somewhere. Calls follow the shape of the dose curve; as a rule, active = well fitted curve in the direction sought with a large enough effect; inconclusive = small, poorly fitted or top-dose-only effect, or another doubt; inactive = no such curve, though single readings can be large; an effect the other way counts as inactive or inconclusive.

Cc1ccc(C)c(NCc2n[nH]c(=S)n2-c2ccccc2)c1	GLS inh inconclusive, JMJD2A Tudor inconclusive (no result: G9a inh)
CCn1c(-c2cc(-c3ccc(OC(C)C)cc3)nc3ccccc23)n[nH]c1=S	G9a inh 28.2µM
O=C(/C=N/O)NCCCN1CCOCC1	none
CCN(CC)S(=O)(=O)c1ccc(N2CCCC2)c(NC(=O)c2ccncc2)c1	G9a inh 31.6µM
CC1CCCC(C)N1c1nnc(N)s1 (centres undefined)	G9a inh 18µM
O=C(NCCCn1ccnc1)C1CCN(S(=O)(=O)c2cc([N+](=O)[O-])ccc2Cl)CC1	none (no result: BAZ2B inh, G9a inh)
O=S(=O)(Cc1ccccc1)NCc1cccnc1	G9a inh inconclusive
CCN(C(=O)CSc1nnc2ccccn12)c1c(N)n(Cc2ccccc2)c(=O)[nH]c1=O	G9a inh 50µM
CCc1nnc(SCC(=O)Nc2cccc(C(F)(F)F)c2)c2cc3oc(C)cc3n12	none
NC(=NC1C2CC3CC(C2)CC1C3)Nc1ccc(I)cc1 (centres undefined)	G9a inh 28µM! (no result: BAZ2B inh, GLS inh, JMJD2A Tudor, HP1b binding inh)
O=C(NCc1ccccn1)C(=O)NN=C1CCCCCCCCCCC1	none
CCCSC1=C(C#N)C(c2cccs2)C(C(=O)Nc2ccccc2)=C(C)N1 (centres undefined)	G9a inh inconclusive
O=C(/C=C/c1ccccc1)C1=C(O)C(=O)N(CCO)C1c1cccc([N+](=O)[O-])c1 (centres undefined)	G9a inh inconclusive
Cc1ccc2c(c1)NCCO2	JMJD2A Tudor 50.1µM, G9a inh inconclusive (no result: BAZ2B inh)
COc1cc(OC)c2c(-c3ccccc3)cc(=O)oc2c1C(CCN1CCOCC1)c1ccc(N(C)C)cc1 (centres undefined)	JMJD2A Tudor 14.1µM, G9a inh 14.1µM, HP1b binding inh 17.8µM (no result: BAZ2B inh)
N=C(N)N1CCc2ccccc21	none
CCOC(=O)c1[nH]c(C)c(C(=O)NC(CC)Cc2ccccc2)c1C (centres undefined)	none
COc1cccc(CC(=O)OCC(=O)N2CCN(c3ccc(F)cc3)CC2)c1	none (no result: G9a inh)
CCN(CC)S(=O)(=O)c1cccc(-c2n[nH]c(=S)n2/N=C/c2ccc(Br)cc2)c1	JMJD2A Tudor inconclusive, G9a inh inconclusive
COc1ccc(Nc2nc3ccccc3c(=O)[nH]2)cc1	G9a inh 79.4µM
Cc1cc2ccccn2c1C(=O)c1ccc(Cl)c([N+](=O)[O-])c1	BAZ2B inh 11.2µM, JMJD2A Tudor inconclusive, HP1b binding inh inconclusive
Cc1ccc(CN2C(=O)C(C)Sc3ccc(C#N)cc32)cc1 (centres undefined)	none (no result: BAZ2B inh, JMJD2A Tudor, G9a inh, HP1b binding inh)
CN(C)CCCN1C(=O)C(O)=C(C(=O)c2cc3ccccc3o2)C1c1ccccc1 (centres undefined)	BAZ2B inh inconclusive, G9a inh 14.1µM
Cc1ccc(-n2cccc2/C=C2/C(=N)N3C(=NC2=O)SN=C3S(C)(=O)=O)cc1Cl	BAZ2B inh 44.7µM, JMJD2A Tudor 44.7µM, G9a inh 50.1µM
N#Cc1c(-c2ccco2)cc(-c2cccnc2)nc1N	BAZ2B inh inconclusive, G9a inh 35µM
O=C(Nc1ccc(-c2ccc([N+](=O)[O-])cc2)cc1)c1ccccc1F	G9a inh 50µM
Cc1ccc(OC(=O)CSc2nnc(-c3ccc4c(c3)OCO4)o2)c(C)c1	none
N#Cc1c2ccc(O)cc2n2ccccc12	GLS inh 11.2µM, G9a inh 3.98µM
CCCCN(C(=O)CSc1nnc(-c2ccccc2)n1C)c1c(N)n(Cc2ccccc2)c(=O)[nH]c1=O	G9a inh 10µM
CC1CCCCN1C(=O)CSc1nnc(-c2ccco2)n1C (centres undefined)	none
Cc1cc(C)c2c(N)c(C(=O)c3ccc(Br)cc3)oc2n1	G9a inh 35.5µM
CC1(C)SC(=S)N(NC(=O)Nc2ccccc2)C1N(O)C(=O)Nc1cccc2ccccc12 (centres undefined)	BAZ2B inh inconclusive, JMJD2A Tudor inconclusive, G9a inh 11µM
CNc1cc(-c2cccc(N(C)C)c2)ncn1	none (no result: BAZ2B inh, JMJD2A Tudor, G9a inh, HP1b binding inh)
COc1ccccc1N1CCN(Cc2cc(COC(C)C)c3cccnc3c2O)CC1	BAZ2B inh 3.98µM, JMJD2A Tudor 22.4µM
COc1ccccc1CN(C)C(=O)c1cccc(S(=O)(=O)N2CCCc3ccccc32)c1	none
COc1cc(C(=O)NCC(c2ccc(N(C)C)cc2)N2CCCC2)cc(OC)c1OC (centres undefined)	none
O=C1C(Cl)=C(NCCc2ccccc2)C(=O)c2ccccc21	GLS inh inconclusive, JMJD2A Tudor 0.79µM, HP1b binding inh inconclusive (no result: BAZ2B inh, G9a inh)
COc1cccc(OC(=O)CSc2nnc(-c3cccs3)o2)c1	BAZ2B inh inconclusive, G9a inh inconclusive
